Rows were chosen to be rich in hits. Some 3.5% of all compounds tested hit in one or more screens of this group.
GPR151 ag = activators of human GPR151, primary screen, cell-based, PathHunter beta-arrestin, luminescence; PathHunter beta-arrestin GPR151 cells; activation, % at 11.2 µM; actives 1% (n = 650,000); AID 1508602, 2020; in the data active = activation above about 4.9%
TEAD-YAP inh = TEAD-YAP interaction inhibition, primary screen, TEAD-YAP interaction inhibitor project, luminescence, HEK-TIYL cells | actives 1.4% (n = 640,000) | inhibition, % at 9.12 µM | TEAD-Gal4/YAP UAS-luciferase luminescence | AID 1259422, 2018; in the data active = inhibition above about 32%
MITF inh = MITF inhibitors, primary screen, biochemical, AlphaScreen, human. actives 0.91% (n = 650,000). AlphaScreen MITF homodimerization, bead proximity signal. Microphthalmia-associated transcription factor (Homo sapiens), O75030. inhibition, % at 2.6 µM; in the data active = inhibition above about 50%
FBW7 act = FBW7 E3 ligase activators, primary screen, biochemical, AlphaScreen, human; F-box/WD repeat-containing protein 7 (Homo sapiens), Q969H0; AlphaScreen FBW7–phospho-cyclin E peptide binding, activator screen; normalized activity (activation), % at 26.1 µM; actives 0.13% (n = 650,000); AID 1259310, 2017; in the data active = normalized activity above about 1.9%;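 also: purified mutant Fbw7 with reduced substrate affinity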
GPR151 confirm = GPR151 activators, triplicate retest, confirmation, cell-based, PathHunter beta-arrestin, luminescence; GPR151 PathHunter beta-arrestin cells, 90 min; % of EA-reagent control over plate median; shares compounds with GPR151 ag; AID 1508609, 2020; activation, % at 11.2 µM; 6,700 tested, under 10 active;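 active = mean percent activation across replicates above the confirmation screen cutoff of 4.91%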
GPR119 ag = GPR119 activators in beta-arrestin cells, counter-screen for GPR151 activator project, cell-based, PathHunter beta-arrestin, luminescence, triplicate | 90 min; 0 = compound-well median, 100 = enzyme-acceptor control | shares compounds with GPR151 ag | activation, % at 11.2 µM | AID 1508611, 2020 | actives 0.3% (n = 6,700);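 active = mean percent activation in the counterscreen above 29.09%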;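 also: counterscreen on off-target GPR119 to flag nonselective hits from the GPR151 activator screen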
Target sequence (Q8TDV5 whole entry, looked up): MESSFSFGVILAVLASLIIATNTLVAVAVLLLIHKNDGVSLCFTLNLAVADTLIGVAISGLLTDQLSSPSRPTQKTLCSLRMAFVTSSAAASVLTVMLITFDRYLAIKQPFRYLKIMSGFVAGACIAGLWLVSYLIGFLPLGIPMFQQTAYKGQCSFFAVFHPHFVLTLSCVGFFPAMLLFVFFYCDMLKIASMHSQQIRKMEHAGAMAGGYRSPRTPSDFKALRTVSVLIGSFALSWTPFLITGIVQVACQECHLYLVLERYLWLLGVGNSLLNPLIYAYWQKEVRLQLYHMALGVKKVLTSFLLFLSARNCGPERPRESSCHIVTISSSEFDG
A number is an active result.

`CCCOc1ccc(N2CC(C(=O)Nc3sc4c(c3C#N)CCCC4)CC2=O)cc1` (stereo not given) gave GPR151 ag inactive, TEAD-YAP inh inactive, MITF inh inactive and FBW7 act inactive.
`COc1ccc(CN2CCCCC2)cc1OC` gave GPR151 ag inactive, TEAD-YAP inh inactive, MITF inh inactive and FBW7 act inactive.
`COc1ccc(-c2noc(Nc3ccc(Cl)cc3)n2)cc1` gave GPR151 ag 8.2, TEAD-YAP inh inactive, MITF inh inactive, FBW7 act inactive, GPR151 confirm inactive and GPR119 ag inactive.
O=C(CSCc1ccc([N+](=O)[O-])cc1)N1CCN(c2cccc(Cl)c2)CC1 was read as GPR151 ag 12.8, TEAD-YAP inh inactive, MITF inh inactive, FBW7 act inactive, GPR151 confirm inactive and GPR119 ag inactive.
`CCCNc1nc(Nc2ccncn2)nc2c1ncn2C1CCCCC1` gave GPR151 ag 4.9, TEAD-YAP inh inactive, MITF inh inactive, FBW7 act inactive, GPR151 confirm inactive and GPR119 ag inactive.
For Cc1cccnc1NC(=S)NC(=O)c1cccc(Cl)c1 the results were GPR151 ag 5.0, TEAD-YAP inh inactive, MITF inh inactive, FBW7 act inactive, GPR151 confirm inactive and GPR119 ag inactive.
`NC(=NCCC[C@H](N)C(=O)O)NO` gave GPR151 ag 5.5, TEAD-YAP inh inactive, MITF inh inactive, FBW7 act inactive, GPR151 confirm inactive and GPR119 ag inactive.
Cc1csc(SCC(=O)Nc2ccc(-c3ccccc3)cc2)n1 was read as GPR151 ag inactive, TEAD-YAP inh inactive, MITF inh inactive and FBW7 act inactive.
For CCOC(=O)c1ccc(NC(=O)CN2C(=O)C3C4C=CC(C4)C3C2=O)cc1 (stereo not given) the results were GPR151 ag inactive, TEAD-YAP inh inactive, MITF inh inactive and FBW7 act inactive.
For COc1ccc(S(=O)(=O)NNC(=S)NCC2CCCO2)c(OC)c1 (stereo not given) the results were GPR151 ag 5.0, TEAD-YAP inh inactive, MITF inh inactive, FBW7 act inactive, GPR151 confirm inactive and GPR119 ag inactive.
For O=C1N(Cc2ccc(F)cc2F)CCN1c1ccc2c(c1)OCO2 the results were GPR151 ag 9.8, TEAD-YAP inh inactive, MITF inh inactive, FBW7 act inactive, GPR151 confirm inactive and GPR119 ag inactive.
Screening CCOc1ccc(/C=C2\C(=O)NC(=O)N(Cc3ccccc3)C2=O)cc1 returned GPR151 ag inactive, TEAD-YAP inh inactive, MITF inh inactive and FBW7 act inactive.
For CCCc1c(C)[nH]c2ccc(OC)cc2c1=O the results were GPR151 ag inactive, TEAD-YAP inh inactive, MITF inh inactive and FBW7 act inactive.
CCOC(=O)N1CCC(NCCNC(=O)c2ccc(Cl)cc2)CC1 was read as GPR151 ag 12, TEAD-YAP inh inactive, MITF inh inactive, FBW7 act inactive, GPR151 confirm inactive and GPR119 ag inactive.
For O=C(CC1CC(=O)Oc2ccccc21)NCc1cccnc1 (stereo not given) the results were GPR151 ag inactive, TEAD-YAP inh inactive, MITF inh inactive and FBW7 act inactive.
Screening COCCn1nnnc1C(c1ccc(Cl)cc1)N1CCc2ccccc2C1 (stereo not given) returned GPR151 ag inactive, TEAD-YAP inh inactive, MITF inh inactive and FBW7 act inactive.
`COc1ccc(Cl)cc1NC(=O)Cc1ccc(C)cc1` gave GPR151 ag inactive, TEAD-YAP inh inactive, MITF inh inactive and FBW7 act inactive.
Cc1ccc(CCN2CC(C(=O)NCc3ccccc3Cl)CC2=O)cc1 (stereo not given) was read as GPR151 ag inactive, TEAD-YAP inh inactive, MITF inh inactive and FBW7 act inactive.
